Assay outcomes: PubChem, Sanford-Burnham Center for Chemical Genomics
Only some compounds are listed: those with a hit (about 31% of all), similar ones and a draw of the others.
PLAP activator – activators of human placental alkaline phosphatase. P05187. purified PLAP enzyme, luminescent substrate read-out; active compounds read high. activation fold at 20 µM. hit rate 1.2% among 96,000; in the data active = activation fold above about 2
CYP2C9 inhib – blocks human cytochrome P450 2C9 | CYP2C9 Supersomes, luciferin-H conversion, luminescence | inhibition, % at 5 µM | hit rate 20% among 96,000 | AID 777;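 active = blocking of liver enzyme CYP2C9 beyond about 50% at 5 µM, limit read from the data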
CYP2C19 act – activators of human cytochrome P450 2C19. P33261. recombinant CYP2C19, luciferin-H EGE luminescence; active compounds read high; 0 = fully inhibited enzyme, 1 = untreated enzyme. activation factor at 5 µM. 96,000 tested, under 10 active;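 active = activation factor of at least 2 at 5 µM in the primary screen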;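 also: 0 = wells with 2.5 mM tranylcypromine and 1 = vehicle-only wells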
Target sequence (P33261 whole entry, looked up): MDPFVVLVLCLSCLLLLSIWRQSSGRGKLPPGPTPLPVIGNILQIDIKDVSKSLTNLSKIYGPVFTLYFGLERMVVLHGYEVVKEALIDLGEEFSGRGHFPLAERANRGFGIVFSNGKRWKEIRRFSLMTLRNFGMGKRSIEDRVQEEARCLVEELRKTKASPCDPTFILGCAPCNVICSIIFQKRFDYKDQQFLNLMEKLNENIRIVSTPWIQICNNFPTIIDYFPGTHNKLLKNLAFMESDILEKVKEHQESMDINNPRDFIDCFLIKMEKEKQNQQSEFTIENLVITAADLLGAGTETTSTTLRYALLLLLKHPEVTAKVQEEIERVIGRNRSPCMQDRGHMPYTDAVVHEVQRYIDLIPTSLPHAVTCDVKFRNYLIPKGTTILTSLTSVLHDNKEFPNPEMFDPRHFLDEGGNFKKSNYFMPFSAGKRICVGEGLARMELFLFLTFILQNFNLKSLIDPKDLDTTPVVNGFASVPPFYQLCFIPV
CYP2C9 act – CYP2C9 (human) activation. activation factor at 5 µM. P11712. recombinant CYP2C9, luciferin-H conversion, luminescence; active compounds read high; factor 1 = untreated enzyme, 0 = blocked. AID 1024. hit rate 1.4% among 96,000;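 active = activation factor of 2 or more for CYP2C9 at a 5 µM dose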;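 also: 0 = sulfaphenazole-blocked wells and 1 = vehicle-only wells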
CYP2C19 inhib – blocks human cytochrome P450 2C19. P33261. CYP2C19 Supersomes, luciferin-H EGE luminescence, 30 min. inhibition, % at 5 µM. hit rate 21% among 96,000. AID 778;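 active = CYP2C19 inhibition above a set limit at 5 µM in the primary screen, cut at about 50% in these data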;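 also: plate controls were negative control wells for no effect and 2.5 mM tranylcypromine positive control for full effect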
* hit, by the source's call; · = no result given.

SMILES | PLAP activator | CYP2C9 inhib | CYP2C19 act | CYP2C9 act | CYP2C19 inhib
CCOCCCNC(=O)C(NC(=O)c1ccc(=O)[nH]c1)c1ccccc1 (centres undefined) | 0.9 | 2.3 | 0.9 | 1 | 9.6
CCN(CC)CCn1c(NCc2ccc(C)o2)nc2ccccc21 | 0.7 | 16.0 | 0.6 | 0.8 | 44.0
O=C(Nn1cnnc1)c1cc2cc(Br)ccc2oc1=O | 1.2 | 37.5 | 0.5 | 0.6 | 54.4*
CCCOC(=O)c1ccc(-n2nnnc2SCC(=O)N2CCCCC2)cc1 | 1.1 | 37.8 | 0.5 | 0.6 | 46.4
COc1ccc(-c2nnc(SCC(=O)N3CCOCC3)o2)cc1OC | 1.1 | 29.9 | 0.7 | 0.7 | 34.7
N#Cc1ccc(-n2nccc2-c2cnc3n(c2=O)CCS3)cc1 | 0.8 | 23.8 | 0.1 | 0.8 | 92.0*
CC(C)CNC(=O)CSc1ccc(Cl)cc1 | 1 | 32.0 | 0.6 | 0.7 | 40.2
NNC(=O)c1nnn(-c2nonc2N)c1-c1cccs1 | 1 | 6.4 | 0.7 | 0.9 | 30.1
O=C(Cn1nc(-c2ccccc2)c2ccccc2c1=O)Nc1cccnc1 | 1.2 | 72.0* | 0.8 | 0.3 | 19.7
COC(=O)C1(C(F)(F)F)N=C2Sc3ccccc3N2C(N2CCOCC2)=N1 (centres undefined) | 1.2 | 7.7 | 0.8 | 0.9 | 23.4
CCOc1ccc(Cn2c(=O)oc3ccc(C)cc32)cc1OC | 1 | 38.8 | 0.4 | 0.6 | 63.7*
Nc1c(S(=O)(=O)c2cccs2)c2nc3ccccc3nc2n1CCc1ccccc1 | 1 | 58.5* | 0.4 | 0.4 | 57.9*
Cc1ccnc(N2CCC(C(=O)NNC(=O)c3ccccc3C)CC2)n1 | 1.6 | 17.9 | 0.8 | 0.8 | 18.4
Cc1ccc(C)c(-n2nnnc2SCC(=O)Nc2cccc(-c3nnc4n3CCCCC4)c2)c1 | 0.8 | 42.4 | 0.8 | 0.6 | 18.3
CCC(C)(C(=O)NC1CCCCC1)N(C(=O)C1CCC(=O)N1)c1ccccc1 (centres undefined) | 1 | -1.1 | 1 | 1 | -1.6
CCOC(=O)C1CCN(C(=O)c2ccc(Br)o2)CC1 | 1.3 | 69.5* | 0.2 | 0.3 | 81.8*
O=C(NCC(=O)N(c1ccc(F)cc1)C(C(=O)NCC1CCCO1)c1ccccc1)c1ccco1 (centres undefined) | 1.6 | -13.5 | 0.8 | 1.1 | 19.7
COC(C(=O)Nc1cccc(F)c1)c1ccccc1 (centres undefined) | 1 | 23.2 | 0.5 | 0.8 | 50.3*
Cc1occc1-c1nc(-c2ccccn2)no1 | 1.1 | 47.5 | 0.2 | 0.5 | 75.7*
CC1=CC(C)(C)Nc2ccc(OC(=O)c3cccnc3)cc21 | 1 | 41.1 | 0.3 | 0.6 | 71.4*
N=c1c(C(=O)NCc2ccco2)cc2c(=O)n3ccccc3nc2n1Cc1ccccc1 | 1.4 | 46.1 | 0.7 | 0.5 | 33.6
Cn1c(N)c(C(=O)COC(=O)C2(c3cccc(F)c3)CCCC2)c(=O)n(C)c1=O | 1.5 | 35.6 | 0.8 | 0.6 | 18.7
O=c1[nH][nH]cc1C=Nc1ccccc1O | 1.2 | 10.1 | 1 | 0.9 | 4.7
COc1ccc(C(=O)c2sc(Nc3ccccc3)c(C(=O)Nc3ccc(OC)c(OC)c3)c2N)cc1 | 1.2 | 18.6 | 0.9 | 0.8 | 9.7
CN1CCN(C(=O)N2CCNC2=O)CC1 | 1.1 | -32.6 | 1.2 | 1.3 | -22.7
SMILES | PLAP activator | CYP2C9 inhib | CYP2C19 act | CYP2C9 act | CYP2C19 inhib
CC(C)NC(=O)CSc1nc(Cc2cccs2)nc2ccccc12 | 0.8 | 33.3 | 0.5 | 0.7 | 49.9
CCn1c(O)c(C=NCCN2CCOCC2)sc1=S | 0.9 | -2.0 | 0.8 | 1 | 21.3
Cn1nc(C(C)(C)C)cc1C(=O)Nc1nc2c(s1)C(=O)CC(C)(C)C2 | 1.4 | 8.4 | 0.9 | 0.9 | 10.2
Cc1ccc(S(=O)(=O)N(C)CC(=O)N2CCCc3ccccc32)cc1 | 1.1 | -172.4 | 0.7 | 2.7* | 29.5
O=C(OCCN1C(=O)c2ccccc2C1=O)C1CCN(S(=O)(=O)c2cccs2)CC1 | 1.3 | 96.6* | 0.1 | 0 | 85.9*
Cn1c(/C=C/N2CCOCC2)c(C(=O)c2ccc(Br)cc2)c(=O)n(C)c1=O | 1 | -24.4 | 0.8 | 1.2 | 16.8
COc1ccc(C2(O)CC3CCC(C2)N3c2nc(C)cc(C)c2C#N)cc1 (centres undefined) | 1.2 | 58.7* | 0.6 | 0.4 | 41.2
Cn1nnnc1SCC(=O)N1CCc2ccccc2C1 | 1 | -15.1 | 0.3 | 1.2 | 70.5*
COc1ccccc1Nc1ncnc2ccccc12 | 0.8 | 14.8 | 0.8 | 0.9 | 17.4
O=C1CC(Cc2ccccc2)C(=O)N1Cc1ccco1 (centres undefined) | 1.2 | 0.2 | 0.6 | 1 | 38.0
COc1ccc(-n2c(=S)[nH]c3ccccc32)cc1 | 1.7 | -63.5 | 0.5 | 1.6 | 53.8*
CCOc1cc(CNc2ccccc2)cc(Br)c1OCc1ccccc1F | · | 54.2* | 0.7 | 0.5 | 30.2
CN(C)C(/C=C/Nc1ccccc1F)=C(C#N)C#N | 0.9 | 49.5 | 0.8 | 0.5 | 19.2
O=C1/C(=C/c2ccncc2)SC(=S)N1C1CCS(=O)(=O)C1 (centres undefined) | 1.3 | 41.6 | 0.2 | 0.6 | 75.3*
N#Cc1cccc(NC(=O)N2CCC(c3nc4c(nnn4Cc4cccc(Cl)c4)c(=O)[nH]3)CC2)c1 | 1.2 | -18.2 | 1.2 | 1.2 | -17.7
O=c1c2ccccc2[nH]c(=S)n1Cc1cccnc1 | 0.9 | 32.2 | 0.2 | 0.7 | 81.5*
CCCn1c2c(c(O)c(C(=O)Nc3ccccc3)c1=O)CCCC2 | 0.8 | 75.9* | 0.9 | 0.2 | 13.4
CCc1c(C)nc2cc(-c3cc(OC)cc(OC)c3)nn2c1N1CCCC1 | 1.4 | 33.2 | 0.7 | 0.7 | 26.5
O=C(Cc1c(O)c2ccccc2[nH]c1=O)OC1CCCCC1 | 0.9 | -1.3 | 1 | 1 | -1.2
CN1CCN(P(=O)(c2ccccc2)c2nc3ccccc3s2)CC1 (centres undefined) | 1.6 | 1.0 | 0.9 | 1 | 11.2
O=C(NCc1ccc2c(c1)OCO2)c1nn(-c2ccccc2)c(=O)c2ccccc12 | 1.2 | 93.6* | 0.1 | 0.1 | 87.1*
O=C(Nc1ccccn1)C12CC3CC(CC(C3)C1)C2 | 0.9 | 91.8* | 0.7 | 0.1 | 25.6
c1ccc(CCn2nnnc2C(c2cccnc2)N2CCN(c3nc4ccccc4s3)CC2)cc1 (centres undefined) | 1.7 | 36.3 | 0.4 | 0.6 | 58.7*
CC(C)NS(=O)(=O)c1ccc(OCC(=O)NCc2ccccc2)cc1 | 1 | 60.9* | 0.6 | 0.4 | 43.4
